Screening results as filed in PubChem.
Only some compounds are listed: those with a hit (about 6.9% of all), similar ones and a draw of the others.
L3MBTL1 inh – qHTS Assay for the Inhibitors of L3MBTL1; AlphaScreen L3MBTL1–H3K9me1 peptide binding; Potency, µM (doses to about 57.1 µM), for inactives: at the highest dose activity, negative = inhibition, hits mostly inhibitors; actives 0.66% (n = 230,000); AID 485360, 2010; further: on the % scale 0 is the no-effect control and ±100 the full control effect; nearly all actives have a fitted effect of over 60% in size
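AlphaScreen proximity signal between nickel-chelate acceptor and streptavidin donor beads (final 10 ug/mL) reports binding of 50 nM L3MBTL1 to 75 nM biotin-H3 K9me1 peptide; complex incubated with compounds 30 min at room temperature; cefsulodin titration as control.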
PLK1 PBD inh – qHTS for Inhibitors of PLK1-PDB (polo-like kinase 1 - polo-box domain): Primary Screen; Serine/threonine-protein kinase PLK1 (Homo sapiens), P53350; Plk1 PBD binding of FITC phosphopeptide, fluorescence polarization; Potency, µM, without a hit: max response, negative = inhibition, usual class: inhibitors; actives 2.8% (n = 360,000); further: series mostly up to about 57 µM; on the % scale 0 is the no-effect control and ±100 the full control effect; nearly all actives have a fitted effect of over 65% in size
BAZ2B inh – qHTS Assay for Inhibitors of BAZ2B. Bromodomain adjacent to zinc finger domain protein 2B (Homo sapiens), Q9UIF8. AlphaScreen BAZ2B-H3K14Ac peptide displacement. Potency, µM (series often up to 114 µM), without a hit: at the highest dose activity change, negative = inhibition, actives largely listed as inhibitors. actives 4.4% (n = 360,000); further: on the % scale 0 is the no-effect control and ±100 the full control effect; nearly all actives have a fitted effect of over 60% in size
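Compounds, titrated to a top concentration of 110 uM, were incubated 30 min at room temperature with preformed BAZ2B/acetyl-K14 H3 peptide complex (50 nM each). Proximity signal was measured by AlphaScreen after 20 min with beads.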
JMJD2A Tudor – qHTS Assay for Inhibitors of JMJD2A-Tudor Domain; Lysine-specific demethylase 4A (Homo sapiens), O75164; AlphaScreen JMJD2A-Tudor / H3K4me3 peptide binding; Potency, µM (titrated, usually from 114 µM), inactives show at the highest dose activity change, negative = inhibition, hits mostly inhibitors; actives 4.4% (n = 390,000); AID 504339, 2011; further: on the % scale 0 is the no-effect control and ±100 the full control effect; nearly all actives have a fitted effect of over 50% in size
HP1b binding inh – HTS for Inhibitors of HP1-beta Chromodomain Interactions with Methylated Histone Tails; actives 0.56% (n = 390,000); AlphaScreen HP1-beta / biotin-H3K9me3 peptide binding; Potency, µM (titrated, usually from 114 µM), without a hit: top-dose activity change, negative = inhibition, hits mostly inhibitors; further: nearly all actives have a fitted effect of over 70% in size
Target sequence (P83916 whole entry, looked up): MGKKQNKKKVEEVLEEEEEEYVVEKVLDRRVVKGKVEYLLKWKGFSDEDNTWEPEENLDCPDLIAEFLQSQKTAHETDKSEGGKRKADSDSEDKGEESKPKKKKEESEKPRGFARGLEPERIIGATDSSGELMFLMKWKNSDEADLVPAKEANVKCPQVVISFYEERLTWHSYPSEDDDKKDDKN
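HP1-beta protein (50 nM final) preincubated 30 min at room temperature with biotinylated H3(1-18)K9me3 peptide (50 nM) in PBS pH 7.4, 0.01% Tween-20, then compound added for 30 min. AlphaScreen streptavidin donor/nickel chelate acceptor beads (10 ug/mL final), 30 min dark, luminescence read.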
VDR inh – Inhibitors of the vitamin D receptor (VDR): qHTS | actives 0.93% (n = 400,000) | Potency, µM, for the others: max response, negative = inhibition, usual class: inhibitors | Vitamin D3 receptor (Homo sapiens), P11473 | VDR-SRC2-3 peptide fluorescence polarization, 2 h | AID 504847, 2011; further: on the % scale 0 is the no-effect control and ±100 the full control effect
Target sequence (P11473 whole entry, looked up): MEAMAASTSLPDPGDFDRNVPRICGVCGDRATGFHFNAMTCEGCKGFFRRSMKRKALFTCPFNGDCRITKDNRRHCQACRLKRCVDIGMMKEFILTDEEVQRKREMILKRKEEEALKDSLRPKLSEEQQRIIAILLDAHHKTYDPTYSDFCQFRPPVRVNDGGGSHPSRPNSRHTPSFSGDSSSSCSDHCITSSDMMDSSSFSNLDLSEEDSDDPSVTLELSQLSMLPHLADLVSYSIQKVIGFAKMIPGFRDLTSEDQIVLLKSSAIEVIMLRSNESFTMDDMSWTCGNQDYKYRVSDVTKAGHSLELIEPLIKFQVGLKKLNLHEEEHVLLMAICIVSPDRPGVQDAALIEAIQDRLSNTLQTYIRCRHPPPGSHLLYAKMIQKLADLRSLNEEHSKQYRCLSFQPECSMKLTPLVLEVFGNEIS
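FP read-out; VDR + SRC2-3 coactivator peptide; 23 nl compound by pintool; 2 h RT incubation; reagents held at 4 deg C, protected from light.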
VDR inh confirm – qHTS for Inhibitors of the vitamin D receptor (VDR): Hit Validation in Primary Screen; actives 89% (n = 840); VDR-coactivator inhibition assay, qHTS confirmation; Potency, µM, actives largely listed as inhibitors; shares compounds with VDR inh
VDR FP – qHTS for Inhibitors of the vitamin D receptor (VDR): Hit Validation using a Fluorescein Assay. shares compounds with VDR inh. VDR-coactivator binding, fluorescein fluorescence polarization. Potency, µM (highest dose often 57.1 µM), for inactives: at the top dose activity change, negative = inhibition, actives largely listed as inhibitors. actives 48% (n = 840). AID 602200, 2012
VDR bla – qHTS for Inhibitors of the vitamin D receptor (VDR): Hit Validation using a Beta-Lactamase Assay. shares compounds with VDR inh. VDR beta-lactamase reporter cells, FRET ratio; cells co-treated with VDR agonist LG190178. Potency, µM (doses to about 46.1 µM), inactives show top-dose activity change, negative = inhibition, most hits filed as inhibitors. actives 23% (n = 840); further: on the % scale 0 is the no-effect control and ±100 the full control effect
VDR viability – qHTS for Inhibitors of the vitamin D receptor (VDR): Hit Validation using a Cytotoxicity Assay; shares compounds with VDR inh; cytotoxicity counter-screen, cell viability, qHTS; Potency, µM (doses to about 48.3 µM), for the others: at the highest dose activity change, negative = cytotoxicity, usual class: cytotoxic; actives 18% (n = 840); AID 602204, 2012;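 further: plate controls were DMSO for no effect and high-concentration cycloheximide for full effect; nearly all actives have a fitted effect of over 75% in size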
Numbers without * were called inactive; [ ] = remark or other dose. The call rests on the fitted dose curve; in most records, active means well fitted curve in the direction sought with a large enough effect; inconclusive means small, poorly fitted or top-dose-only effect, or another doubt; inactive means no such curve, though single readings can be large; an effect the other way counts as inactive or inconclusive. Potency means the concentration at half of the fitted maximal effect.

`COc1ccc(Cl)cc1NC(=O)CCS(=O)(=O)c1nc(-c2cccs2)cc(C(F)(F)F)n1` gave BAZ2B inh 9%, JMJD2A Tudor -12%, HP1b binding inh 26%, VDR inh 20µM*, VDR inh confirm 5*, VDR FP 3.5µM*, VDR bla 18µM* and VDR viability inconclusive.
`COc1ccc(OC)c(NC(=O)CN2C(=O)COc3ccc(S(=O)(=O)NC4CCCC4)cc32)c1` gave BAZ2B inh 2%, JMJD2A Tudor -12%, HP1b binding inh 21% and VDR inh -14%.
`O=c1[nH]c(/C=C/c2ccccc2)c([N+](=O)[O-])c(=O)[nH]1` gave L3MBTL1 inh 3%, PLK1 PBD inh -21%, BAZ2B inh -4%, JMJD2A Tudor -14%, HP1b binding inh 20%, VDR inh 22µM*, VDR inh confirm 24*, VDR FP inconclusive, VDR bla 2% and VDR viability 26%.
Screening CCOC(=O)N=S(N)(=O)c1ccccc1 (stereo not drawn) returned PLK1 PBD inh -5%, BAZ2B inh 7%, JMJD2A Tudor 6%, HP1b binding inh 33% and VDR inh 10%.
`CCOc1ccc(C(=O)CC(C(=O)O)N2CCN(Cc3ccccc3)CC2)cc1` (stereo not drawn) gave L3MBTL1 inh 0%, PLK1 PBD inh -23%, BAZ2B inh 4%, JMJD2A Tudor -1%, HP1b binding inh 22%, VDR inh 50µM*, VDR inh confirm 24*, VDR FP 28µM*, VDR bla 27% and VDR viability -25%.
`O=C(NCCc1ccccc1)c1sc2ncccc2c1-n1cccc1` gave BAZ2B inh -39%, JMJD2A Tudor -32%, HP1b binding inh -5%[57 µM] and VDR inh -1%.
`O=C(CCS(=O)(=O)c1nc(-c2cccs2)cc(C(F)(F)F)n1)Nc1ccc(F)c(Cl)c1` gave BAZ2B inh 6%, JMJD2A Tudor -2%, HP1b binding inh 45%, VDR inh 22µM*, VDR inh confirm 3.2*, VDR FP 3.5µM*, VDR bla inconclusive and VDR viability inconclusive.
Screening CCOC(=O)c1sc(NC(=O)CSc2nnc(Cc3ccccc3)o2)c(C#N)c1C returned L3MBTL1 inh 7%[11.4 µM], PLK1 PBD inh 1.7µM*, BAZ2B inh inconclusive, JMJD2A Tudor 56µM*, HP1b binding inh inconclusive, VDR inh 13µM*, VDR inh confirm 3*, VDR FP inconclusive, VDR bla 73% and VDR viability -2%.
`CCN(CC)c1ccc(NC(=O)c2ccccc2)cc1S(=O)(=O)Nc1ccccc1OC` gave L3MBTL1 inh -3%, PLK1 PBD inh 1.9µM*, BAZ2B inh -36%, JMJD2A Tudor 79µM*, HP1b binding inh inconclusive, VDR inh inconclusive, VDR inh confirm 3.2*, VDR FP 3.2µM*, VDR bla 1% and VDR viability -11%.
CC1(OC(=O)C2CCCC2)C(=O)C=C2C=C(c3ccsc3)N(CCc3c[nH]c4ccccc34)C=C2C1=O (stereo not drawn) was read as PLK1 PBD inh -19%, BAZ2B inh inconclusive, JMJD2A Tudor inconclusive, HP1b binding inh -38%, VDR inh inconclusive, VDR inh confirm inconclusive, VDR FP inconclusive, VDR bla 10% and VDR viability 34%.
O=C(Cc1cc(=O)[nH][nH]1)N/N=C/c1c(F)cccc1Cl was read as PLK1 PBD inh -2%, BAZ2B inh -14%, JMJD2A Tudor -7%, HP1b binding inh 55% and VDR inh -5%.
`COc1cc(/C=C/C(=O)c2ccc(C)c([N+](=O)[O-])c2)cc(OC)c1O` gave L3MBTL1 inh -2%, PLK1 PBD inh -17%, BAZ2B inh -25%, JMJD2A Tudor -26%, HP1b binding inh 0% and VDR inh inconclusive.
`c1ccc(CCc2nn3c(Cc4ccccc4)nnc3s2)cc1` gave L3MBTL1 inh -1%, PLK1 PBD inh 11µM*, BAZ2B inh -12%, JMJD2A Tudor -24%, HP1b binding inh inconclusive, VDR inh 79µM*, VDR inh confirm 28*, VDR FP 25µM*, VDR bla -5% and VDR viability inconclusive.
Screening CCOc1cc(/C=C2/C(=O)ON=C2C)cc(Br)c1O returned PLK1 PBD inh 5%, BAZ2B inh 16µM*, JMJD2A Tudor -28%, HP1b binding inh -18%, VDR inh 56µM*, VDR inh confirm 9.5*, VDR FP 233%, VDR bla 33% and VDR viability 11%.
`O=c1[nH]c(/C=C\c2cccc(Cl)c2)nc(O)c1[N+](=O)[O-]` gave L3MBTL1 inh -10%, PLK1 PBD inh 0%, BAZ2B inh -3%, JMJD2A Tudor -17%, HP1b binding inh 21%, VDR inh 28µM*, VDR inh confirm 13*, VDR FP inconclusive, VDR bla 20% and VDR viability 16%.
